Reference: the supplement of paper PMC6992640

System: UCD52 (cells of a triple-negative basal-like breast cancer xenograft)
Experiment: cell viability of combination (% of vehicle); higher = less cytotoxic
Details: 1 µM; 72 h; partner dose: 10 nM
Experimental: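 PDX cells were treated for 72 h with each drug at 1 µM plus afatinib (10 nM; 1 µM for WHIM30). Luciferase viability is expressed as percent of vehicle.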

SMILES | cell viability of combination
C#Cc1cccc(Nc2ncnc3cc(OCCOC)c(OCCOC)cc23)c1 [Erlotinib] + CN(C)C/C=C/C(=O)Nc1cc2c(Nc3ccc(F)c(Cl)c3)ncnc2cc1O[C@H]1CCOC1 [Afatinib] | 55
Cc1c(-c2ccc(O)cc2)n(Cc2ccc(OCCN3CCCCCC3)cc2)c2ccc(O)cc12.Cl [Bazedoxifene HCl] + CN(C)C/C=C/C(=O)Nc1cc2c(Nc3ccc(F)c(Cl)c3)ncnc2cc1O[C@H]1CCOC1 [Afatinib] | 69.7
O=C(C=Cn1cnc(-c2cc(C(F)(F)F)cc(C(F)(F)F)c2)n1)NNc1cnccn1 + CN(C)C/C=C/C(=O)Nc1cc2c(Nc3ccc(F)c(Cl)c3)ncnc2cc1O[C@H]1CCOC1 [Afatinib] | 52.2
CC(=O)C1(O)Cc2c(O)c3c(c(O)c2C(OC2CC(N)C(O)C(C)O2)C1)C(=O)c1ccccc1C3=O.Cl (stereo not given) [Idarubicin HCl] + CN(C)C/C=C/C(=O)Nc1cc2c(Nc3ccc(F)c(Cl)c3)ncnc2cc1O[C@H]1CCOC1 [Afatinib] | 24.3
CO[C@@]12[C@H](COC(N)=O)C3=C(C(=O)C(C)=C(N)C3=O)N1C[C@@H]1N[C@@H]12 [Mitomycin C] + CN(C)C/C=C/C(=O)Nc1cc2c(Nc3ccc(F)c(Cl)c3)ncnc2cc1O[C@H]1CCOC1 [Afatinib] | 58.4
CN1CCN(CCOc2cc(OC3CCOCC3)c3c(Nc4c(Cl)ccc5c4OCO5)ncnc3c2)CC1 [Saracatinib (AZD0530)] + CN(C)C/C=C/C(=O)Nc1cc2c(Nc3ccc(F)c(Cl)c3)ncnc2cc1O[C@H]1CCOC1 [Afatinib] | 37.9
Cl.Cl.Fc1ccc(C(c2ccc(F)cc2)N2CCN(CC=Cc3ccccc3)CC2)cc1 [Flunarizine 2HCl] + CN(C)C/C=C/C(=O)Nc1cc2c(Nc3ccc(F)c(Cl)c3)ncnc2cc1O[C@H]1CCOC1 [Afatinib] | 77
CCC(=C(c1ccccc1)c1ccc(OCCN(C)C)cc1)c1ccccc1.O=C(O)CC(O)(CC(=O)O)C(=O)O [Tamoxifen Citrate] + CN(C)C/C=C/C(=O)Nc1cc2c(Nc3ccc(F)c(Cl)c3)ncnc2cc1O[C@H]1CCOC1 [Afatinib] | 69.5
CCCCCCCCCCCC1=C(O)C(=O)C=C(O)C1=O [Embelin] + CN(C)C/C=C/C(=O)Nc1cc2c(Nc3ccc(F)c(Cl)c3)ncnc2cc1O[C@H]1CCOC1 [Afatinib] | 67.8
CSc1ccc2c(c1)N(CCC1CCCCN1C)c1ccccc1S2.Cl (stereo not given) [Thioridazine HCl] + CN(C)C/C=C/C(=O)Nc1cc2c(Nc3ccc(F)c(Cl)c3)ncnc2cc1O[C@H]1CCOC1 [Afatinib] | 58.1
CC1=C(C(=O)OC(C)C)C(c2cccc([N+](=O)[O-])c2)C(C(=O)OC2CN(C(c3ccccc3)c3ccccc3)C2)=C(N)N1 (stereo not given) [Azelnidipine] + CN(C)C/C=C/C(=O)Nc1cc2c(Nc3ccc(F)c(Cl)c3)ncnc2cc1O[C@H]1CCOC1 [Afatinib] | 52.3
CCN(CC)CCNC(=O)c1c(C)[nH]c(C=C2C(=O)Nc3ccc(F)cc32)c1C [Sunitinib] + CN(C)C/C=C/C(=O)Nc1cc2c(Nc3ccc(F)c(Cl)c3)ncnc2cc1O[C@H]1CCOC1 [Afatinib] | 50.4
C=C1C(=CC=C2CCCC3(C)C2CCC3C(C)CCCC(C)C)CC(O)CC1O (stereo not given) [Alfacalcidol] + CN(C)C/C=C/C(=O)Nc1cc2c(Nc3ccc(F)c(Cl)c3)ncnc2cc1O[C@H]1CCOC1 [Afatinib] | 50
Cl.Fc1ccc(C2CCNCC2COc2ccc3c(c2)OCO3)cc1 (stereo not given) [Paroxetine HCl] + CN(C)C/C=C/C(=O)Nc1cc2c(Nc3ccc(F)c(Cl)c3)ncnc2cc1O[C@H]1CCOC1 [Afatinib] | 60.4
Br.Cc1ccc(Sc2ccccc2N2CCNCC2)c(C)c1 + CN(C)C/C=C/C(=O)Nc1cc2c(Nc3ccc(F)c(Cl)c3)ncnc2cc1O[C@H]1CCOC1 [Afatinib] | 55.4
CCCCc1oc2ccccc2c1C(=O)c1cc(I)c(OCCN(CC)CC)c(I)c1.Cl [Amiodarone HCl] + CN(C)C/C=C/C(=O)Nc1cc2c(Nc3ccc(F)c(Cl)c3)ncnc2cc1O[C@H]1CCOC1 [Afatinib] | 66.3
COc1cc(Nc2c(C#N)cnc3cc(OCCCN4CCN(C)CC4)c(OC)cc23)c(Cl)cc1Cl [Bosutinib (SKI-606)] + CN(C)C/C=C/C(=O)Nc1cc2c(Nc3ccc(F)c(Cl)c3)ncnc2cc1O[C@H]1CCOC1 [Afatinib] | 25.9
CC(Oc1cc(-c2cnn(C3CCNCC3)c2)cnc1N)c1c(Cl)ccc(F)c1Cl [(R)-Crizotinib] + CN(C)C/C=C/C(=O)Nc1cc2c(Nc3ccc(F)c(Cl)c3)ncnc2cc1O[C@H]1CCOC1 [Afatinib] | 48.3
COc1cc2ncnc(Nc3ccc(F)c(Cl)c3)c2cc1NC(=O)C=CCN1CCCCC1 + CN(C)C/C=C/C(=O)Nc1cc2c(Nc3ccc(F)c(Cl)c3)ncnc2cc1O[C@H]1CCOC1 [Afatinib] | 33
Cl.Cl.O=C1c2c(O)ccc(O)c2C(=O)c2c(NCCNCCO)ccc(NCCNCCO)c21 [Mitoxantrone HCl] + CN(C)C/C=C/C(=O)Nc1cc2c(Nc3ccc(F)c(Cl)c3)ncnc2cc1O[C@H]1CCOC1 [Afatinib] | 32.2

SMILES | cell viability of combination
COc1cccc2c1C(=O)c1c(O)c3c(c(O)c1C2=O)C[C@@](O)(C(C)=O)C[C@@H]3O[C@H]1C[C@H](N)[C@H](O)[C@H](C)O1.Cl [Daunorubicin HCl] + CN(C)C/C=C/C(=O)Nc1cc2c(Nc3ccc(F)c(Cl)c3)ncnc2cc1O[C@H]1CCOC1 [Afatinib] | 20.8
COc1ccc2c(O[C@H]3CC4C(=O)N(C)CCCC/C=C\[C@H]5C[C@@]5(C(=O)NS(=O)(=O)C5CC5)NC(=O)[C@@H]4C3)cc(-c3nc(C(C)C)cs3)nc2c1C (stereo not given in full) [Simeprevir] + CN(C)C/C=C/C(=O)Nc1cc2c(Nc3ccc(F)c(Cl)c3)ncnc2cc1O[C@H]1CCOC1 [Afatinib] | 64.5
CC[C@@H]1/C=C(\C)C[C@H](C)C[C@H](OC)[C@H]2O[C@@](O)(C(=O)C(=O)N3CCCC[C@H]3C(=O)O[C@H](/C(C)=C/[C@@H]3CC[C@H](Cl)[C@H](OC)C3)[C@H](C)[C@@H](O)CC1=O)[C@H](C)C[C@@H]2OC [Pimecrolimus] + CN(C)C/C=C/C(=O)Nc1cc2c(Nc3ccc(F)c(Cl)c3)ncnc2cc1O[C@H]1CCOC1 [Afatinib] | 70.7
CCN1CCN(Cc2ccc(Nc3ncc(F)c(-c4cc(F)c5nc(C)n(C(C)C)c5c4)n3)nc2)CC1.CS(=O)(=O)O + CN(C)C/C=C/C(=O)Nc1cc2c(Nc3ccc(F)c(Cl)c3)ncnc2cc1O[C@H]1CCOC1 [Afatinib] | 40.5
COC(=O)C1=C(C)NC(C)=C(C(=O)OCCN(C)Cc2ccccc2)C1c1cccc([N+](=O)[O-])c1.Cl (stereo not given) [Nicardipine HCl] + CN(C)C/C=C/C(=O)Nc1cc2c(Nc3ccc(F)c(Cl)c3)ncnc2cc1O[C@H]1CCOC1 [Afatinib] | 69.6
Cl.OC(CNCC(O)C1CCc2cc(F)ccc2O1)C1CCc2cc(F)ccc2O1 (stereo not given) [Nebivolol] + CN(C)C/C=C/C(=O)Nc1cc2c(Nc3ccc(F)c(Cl)c3)ncnc2cc1O[C@H]1CCOC1 [Afatinib] | 64.9
COc1ccc(CN2CCN(C(c3ccc(F)cc3)c3ccc(F)cc3)CC2)c(OC)c1OC.Cl.Cl [Lomerizine HCl] + CN(C)C/C=C/C(=O)Nc1cc2c(Nc3ccc(F)c(Cl)c3)ncnc2cc1O[C@H]1CCOC1 [Afatinib] | 68.9
CN(C)CC=CC(=O)Nc1cc2c(Nc3ccc(F)c(Cl)c3)ncnc2cc1OC1CCOC1 (stereo not given) [Afatinib (BIBW2992)] + CN(C)C/C=C/C(=O)Nc1cc2c(Nc3ccc(F)c(Cl)c3)ncnc2cc1O[C@H]1CCOC1 [Afatinib] | 21.3
CC(NCCCc1cccc(C(F)(F)F)c1)c1cccc2ccccc12.Cl (stereo not given) [Cinacalcet HCl] + CN(C)C/C=C/C(=O)Nc1cc2c(Nc3ccc(F)c(Cl)c3)ncnc2cc1O[C@H]1CCOC1 [Afatinib] | 67.7
CCc1cnn2c(NCc3ccc[n+]([O-])c3)cc(N3CCCCC3CCO)nc12 (stereo not given) + CN(C)C/C=C/C(=O)Nc1cc2c(Nc3ccc(F)c(Cl)c3)ncnc2cc1O[C@H]1CCOC1 [Afatinib] | 21.4
CCOC(=O)C1=C(COCCN)NC(C)=C(C(=O)OC)C1c1ccccc1Cl.O=S(=O)(O)c1ccccc1 (stereo not given) [Amlodipine Besylate] + CN(C)C/C=C/C(=O)Nc1cc2c(Nc3ccc(F)c(Cl)c3)ncnc2cc1O[C@H]1CCOC1 [Afatinib] | 83.6
COc1ccc2cc1Oc1ccc(cc1)CC1c3c(cc4c(c3Oc3cc5c(cc3OC)CCN(C)C5C2)OCO4)CCN1C (stereo not given) [Cepharanthine] + CN(C)C/C=C/C(=O)Nc1cc2c(Nc3ccc(F)c(Cl)c3)ncnc2cc1O[C@H]1CCOC1 [Afatinib] | 40.1
C1=C\COCc2cc(ccc2OCCN2CCCC2)Nc2nccc(n2)-c2cccc(c2)COC/1 [Pacritinib] + CN(C)C/C=C/C(=O)Nc1cc2c(Nc3ccc(F)c(Cl)c3)ncnc2cc1O[C@H]1CCOC1 [Afatinib] | 47.9
COc1cc(C(=O)NS(=O)(=O)c2ccccc2C)ccc1Cc1cn(C)c2ccc(NC(=O)OC3CCCC3)cc12 [Zafirlukast] + CN(C)C/C=C/C(=O)Nc1cc2c(Nc3ccc(F)c(Cl)c3)ncnc2cc1O[C@H]1CCOC1 [Afatinib] | 71.6
Cc1c(Cl)cccc1Nc1ccccc1C(=O)O [Tolfenamic Acid] + CN(C)C/C=C/C(=O)Nc1cc2c(Nc3ccc(F)c(Cl)c3)ncnc2cc1O[C@H]1CCOC1 [Afatinib] | 78.5
CCOc1cc2ncc(C#N)c(Nc3ccc(F)c(Cl)c3)c2cc1NC(=O)C=CCN(C)C [Pelitinib (EKB-569)] + CN(C)C/C=C/C(=O)Nc1cc2c(Nc3ccc(F)c(Cl)c3)ncnc2cc1O[C@H]1CCOC1 [Afatinib] | 28.6
CC(C)CC(NC(=O)C(CCc1ccccc1)NC(=O)CN1CCOCC1)C(=O)NC(Cc1ccccc1)C(=O)NC(CC(C)C)C(=O)C1(C)CO1 (stereo not given) [Carfilzomib (PR-171)] + CN(C)C/C=C/C(=O)Nc1cc2c(Nc3ccc(F)c(Cl)c3)ncnc2cc1O[C@H]1CCOC1 [Afatinib] | 13.1
CN1CCC(COc2cnc(-c3cccc(Cn4nc(-c5cccc(C#N)c5)ccc4=O)c3)nc2)CC1 + CN(C)C/C=C/C(=O)Nc1cc2c(Nc3ccc(F)c(Cl)c3)ncnc2cc1O[C@H]1CCOC1 [Afatinib] | 60.5
COc1cc2nccc(Oc3ccc(NC(=O)NC4CC4)c(Cl)c3)c2cc1C(N)=O [Lenvatinib (E7080)] + CN(C)C/C=C/C(=O)Nc1cc2c(Nc3ccc(F)c(Cl)c3)ncnc2cc1O[C@H]1CCOC1 [Afatinib] | 39.8
CNCCC(Oc1cccc2ccccc12)c1cccs1.Cl (stereo not given) [Duloxetine HCl] + CN(C)C/C=C/C(=O)Nc1cc2c(Nc3ccc(F)c(Cl)c3)ncnc2cc1O[C@H]1CCOC1 [Afatinib] | 59.8
